Compound activity deposited in PubChem by University of Kansas High Throughput Screening Laboratory.
Pf apPOL block: Pf-apPOL DNA polymerase inhibition; 210,000 compounds, 0.25% hits; inhibition, % at 10 µM; Recombinant Pf-apPOL, molecular beacon fluorescence, 1.5 h
mHTT-CaM PPI inh: inhibitors of human mutant huntingtin-calmodulin interaction. P42858. AlphaScreen His-mHTT/GST-CaM binding, luminescence. inhibition, % at 15 µM. 190,000 compounds, 3.6% hits. AID 1671202;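 note: 0% = both proteins with DMSO and 100% = one protein alone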
Numbers without * were called inactive; x = no result given; ! = a repeat was not active. A selection: hits, their analogues and other compounds. The true share with any hit is near 3.6%. Cut-off read from the data, not from the text of the source: active = inhibition above about 50%; inactive = the rest.

SMILES	Pf apPOL block	mHTT-CaM PPI inh
O=C(c1ccccc1Cl)N1N=C(C2CCCCC2)CC1(O)C(F)(F)F (centres undefined)	-1	-6
COc1ccc(NC(=O)CN(c2ccc(Cl)cc2C)S(C)(=O)=O)c(OC)c1	-6	6
CCC1CCCCN1C(=O)c1nn2c(c1Cl)NC(c1ccccc1)CC2C(F)(F)F (centres undefined)	-6	87*
COc1cc(OC)c(OC)cc1CN1CCc2nc(N3CCC(C)CC3)ncc2C1	-6	10
COc1ccc(C(=O)Nc2cccc(SC)c2)cc1	1	-9
Nc1ccc(N=Nc2ccccc2)c(N)n1	x	52*
O=C(Nc1c2c(nn1-c1ccc([N+](=O)[O-])cc1)CSC2)c1cccs1	-4	55*
O=C(Nc1nc(-c2cc3ccccc3oc2=O)cs1)c1ccc(Br)s1	75*	-8
O=c1c2c(ncn2Cc2ccccc2F)n(-c2ccccc2)c(=O)n1CC1CC1	-1	13
CC1Cc2ccccc2N1C(=O)c1ccc(Cl)cc1 (centres undefined)	2	-39
O=[N+]([O-])c1ccc2c(N=Nc3ccc4ccccc4c3O)c(O)cc(S(=O)(=O)O)c2c1	x	100*
Cc1nc2nc(SCC(=O)NCC3CCCO3)nn2c(C)c1Cc1c(F)cccc1Cl (centres undefined)	35	70*
COc1ccc(N(CC(=O)Nc2ccc(Br)c(C)c2)S(C)(=O)=O)c(OC)c1	0	54*
O=C(O)CCCN1C(=O)C(=CC=Cc2ccccc2)SC1=S	-75	25
CC[N+]1(CC(O)COc2ccc(C34CC5CC(CC(C5)C3)C4)cc2)CCCC1 (centres undefined)	-3	28
Cc1ccc(N=Cc2cc(Cl)cc([N+](=O)[O-])c2O)c(O)c1	-4	56*
O=c1[nH]/c(=C/c2ccco2)c(=O)[nH]/c1=C\c1ccco1	x	-1
Cc1nc([N+](=O)[O-])c2n1CC(c1ccccc1)=NN2c1ccc([N+](=O)[O-])cc1	-4	58*
Cc1cc(NC(=O)CSc2nc(-c3cccs3)nc3c2c(=O)n(C)c(=O)n3C)no1	3	-16
CCOc1cc2c(c([N+](=O)[O-])c1)NC(C(C)C)C1CC=CC21 (centres undefined)	1	73*
CCOc1ccccc1C(=O)NCCSc1c(C)[nH]c2ccccc12	-6	71*
Cc1ccccc1-c1cc2c(c3c1ccn3C)C1CCC2O1 (centres undefined)	-4	31
Cc1ccc2c(c1)/C(=c1\sc3nc4ccccc4n3c1=O)C(=O)N2	55*	0
COc1ccccc1/C=C1\SC(=O)N(CCC(=O)N2CCOCC2)C1=O	2	5
COc1ccc(NC(=O)N2CCCC2c2ccccc2Cl)c(OC)c1 (centres undefined)	-5	2
SMILES	Pf apPOL block	mHTT-CaM PPI inh
O=C(O)COc1ccc2c(c1)OC(=Cc1cccc(Cl)c1)C2=O	9	25
O=C(Nc1c2c(nn1-c1ccc(F)cc1)CS(=O)C2)c1ccco1 (centres undefined)	-4	3
Cc1ccc(N2C(=O)CSC2c2cc3c(cc2[N+](=O)[O-])OCO3)cc1F (centres undefined)	-4	28
COc1ccccc1C1N(c2ccc(Cl)c(Cl)c2)C(=O)N2CCCN12 (centres undefined)	-2	100*
O=C(NNC(=O)c1ccc(Cl)cc1)Nc1cc(C(F)(F)F)cc(C(F)(F)F)c1	-4	x
NC(CS(=O)(=O)Cc1ccco1)=NO	5	x
O[C@H]1CN(CC2CCCCC2)[C@@H](c2ccc(Cl)cc2)C[C@@H]1n1cc(-c2ccc(F)cc2)nn1	2	16
O=C(Nc1nc(-c2ccccn2)cs1)c1ccc([N+](=O)[O-])o1	-55	74*
Cc1ccc(-c2nnn(CC(=O)NCCc3ccccc3)n2)cc1	-6	-2
COc1ccc(Cl)cc1/C=C1/N=C(SC)SC1=O	2	-13
COCCOCC(=O)N1c2ccccc2C(C)(c2ccc(Cl)cc2)CC1(C)C (centres undefined)	-6	34
Cc1ccc(C(=O)Nc2c3c(nn2-c2ccccc2C)CSC3)cc1C	-4	62*
COc1ccc(CN2CCN(C/C=C/c3ccccc3)CC2)cc1OC	-12	7
O=C1Nc2ccc(Br)cc2C12NN=C(c1ccccc1)S2 (centres undefined)	0	100*
COc1ccc(C2CC3(O)CC(C#N)(C(=O)N3)C2(C#N)C#N)cc1 (centres undefined)	-2	2
COCCNC(=O)C1CCc2sc(C(=O)N3CCOCC3)cc2C1 (centres undefined)	0	0
COc1ccc2ncc(C#N)c(N3CCC(C(=O)Nc4cccc(F)c4)CC3)c2c1	0	-8
COc1ccc(N2CCN3c4ccccc4CC(C(=O)N4CCOCC4)C3C2)cc1 (centres undefined)	-2	56*
CC(=O)Oc1cc(C)c2c(c1)OC(=Cc1ccncc1)C2=O	2	-1
Cn1c2c(ccc1=O)C(O)CC(C)(C)C2 (centres undefined)	-2	-1
CNc1ccc([N+](=O)[O-])cc1-n1cc2c(c1-c1ccccc1)c(=O)n(C)c(=O)n2C	65*	15
O=C(NC1CC1)c1cn(-c2ccccc2Cl)nn1	-2	-3
